# Source: PubChem (National Center for Advancing Translational Sciences (NCATS))
# 12-LOX inh – Primary qHTS assay for inhibitors of human arachidonate 12S-lipoxygenase (ALOX12): Round 2. Polyunsaturated fatty acid lipoxygenase ALOX12 (Homo sapiens), P18054. purified 12hLO, xylenol orange hydroperoxide absorbance. Potency, µM (series often up to 108 µM), for inactives: at the highest dose activity change, negative = inhibition, usual class: inhibitors. actives 1.1% (n = 580,000). AID 1671190, 2021; further: potency means the concentration at half of the fitted maximal effect
# Target sequence (P18054 whole entry, looked up): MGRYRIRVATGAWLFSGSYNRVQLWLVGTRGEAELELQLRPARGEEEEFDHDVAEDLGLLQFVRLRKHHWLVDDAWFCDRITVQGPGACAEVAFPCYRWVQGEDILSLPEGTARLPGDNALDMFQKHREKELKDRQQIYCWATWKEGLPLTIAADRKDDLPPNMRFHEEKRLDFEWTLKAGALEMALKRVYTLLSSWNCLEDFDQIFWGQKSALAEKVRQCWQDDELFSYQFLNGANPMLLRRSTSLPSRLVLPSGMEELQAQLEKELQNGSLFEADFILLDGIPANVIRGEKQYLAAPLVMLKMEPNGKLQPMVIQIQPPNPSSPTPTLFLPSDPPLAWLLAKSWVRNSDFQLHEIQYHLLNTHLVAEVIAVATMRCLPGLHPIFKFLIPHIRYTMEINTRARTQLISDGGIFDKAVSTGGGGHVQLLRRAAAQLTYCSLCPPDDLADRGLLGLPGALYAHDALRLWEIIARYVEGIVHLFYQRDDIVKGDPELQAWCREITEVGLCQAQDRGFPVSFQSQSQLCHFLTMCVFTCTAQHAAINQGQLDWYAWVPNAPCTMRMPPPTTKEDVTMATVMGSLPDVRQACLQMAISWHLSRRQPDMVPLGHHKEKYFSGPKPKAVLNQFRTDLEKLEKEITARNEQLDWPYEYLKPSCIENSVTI
#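 Purified human 12hLO (150 nM final) in 25 mM Hepes, 0.01% Triton X-100, pH 7.0 was preincubated 15 min at room temperature with compound. Then 40 uM arachidonic acid was added, 30 min. Hydroperoxide was read by Fe-XO absorbance ratio 573/405 nm.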
# HT1080NT lethal – qHTS for induction of synthetic lethality in tumor cells producing 2HG: qHTS for the HT-1080-NT fibrosarcoma cell line | actives 1.6% (n = 360,000) | HT-1080-NT fibrosarcoma viability, CellTiter-Glo ATP luminescence, 48 h | AID 686970, 2013 | Potency, µM (doses to about 46.1 µM), without a hit: at the top dose activity, negative = less viability, usual class: cytotoxic;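 further: NT is the 2HG producing partner of a matched IDH1 knockdown line; potency means the concentration at half of the fitted maximal effect; 0% = DMSO-treated cells and -100% = media-only wells without cells; nearly all actives have a fitted effect of over 55% in size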
#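 Viability by CellTiter-Glo luminescence after 48 h compound exposure at 37C of HT-1080-NT cells (750/well, RPMI, 5% FBS). % activity scaled between DMSO wells and medium-only wells, then curve-fitted and categorized by curve class.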
# TDP1 cell noCPT – qHTS for Inhibitors of human tyrosyl-DNA phosphodiesterase 1 (TDP1): qHTS in cells in absence of CPT; DT40 Tdp1-/- hTDP1 cells, no CPT, ATP luminescence, 48 h; Potency, µM (series often up to 46.2 µM), for the others: at the highest dose activity change, negative = growth inhibition, most hits filed as inhibitors; actives 15% (n = 420,000); further: potency means the concentration at half of the fitted maximal effect; nearly all actives have a fitted effect of over 55% in size
#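 A cellular qHTS used chicken DT40 cells lacking endogenous Tdp1 but carrying stably transfected human TDP1. Compounds were applied without camptothecin, and cell growth kinetics were judged by ATP-dependent luminescence after ≥48 hr.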
# TDP1 cell CPT – qHTS for Inhibitors of human tyrosyl-DNA phosphodiesterase 1 (TDP1): qHTS in cells in presence of CPT; chicken DT40 Tdp1-/-;hTDP1 cells + 20 nM CPT, ATP luminescence, 48 h; Potency, µM (doses to about 46.2 µM), for the others: at the top dose activity change, negative = growth inhibition, hits mostly inhibitors; actives 12% (n = 420,000); AID 686979, 2013; further: potency means the concentration at half of the fitted maximal effect; nearly all actives have a fitted effect of over 55% in size
#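 Chicken DT40 Tdp1-/- cells stably complemented with human TDP1 were seeded at 400 cells/well in medium containing 20 nM camptothecin, exposed to pin-transferred compounds, and grown at 37 °C for at least 48 hr. Viability was read as ATP luminescence.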
# IL-1B inflam inh – qHTS for Inhibitors of Inflammasome Signaling: IL-1-beta AlphaLISA Primary Screen; THP-1 LPS/ATP IL-1B secretion, AlphaLISA, 16 h; stronger effect = lower value; activity change, % at 57.5 µM; actives 4.7% (n = 360,000); AID 743279, 2014; in the data active means activity change below about -50%; inconclusive means mostly about -30% to -49%
#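 THP-1 cells pretreated 1 hr with compounds (up to 57.5 uM final), then stimulated with LPS (250 ng/mL final) plus ATP (1.25 mM final); secreted IL-1B measured by AlphaLISA after 16 hr, decreased signal indicating inhibition.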
# HT1080 IDH1KD tx – qHTS for induction of synthetic lethality in tumor cells producing 2HG: qHTS for the HT-1080-IDH1KD cell line. HT-1080 IDH1 knockdown viability, ATP luminescence, 48 h. Potency, µM (series often up to 46.1 µM), inactives show at the top dose activity, negative = toxicity, usual class: cytotoxic. actives 2% (n = 360,000). AID 686971, 2013;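 further: potency means the concentration at half of the fitted maximal effect; 0% = DMSO wells and -100% = cell-free medium wells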
#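 In this qHTS, HT-1080 cells depleted of IDH1 are exposed for 48 h at 37 °C to compound titrations. Toxicity is scored from CellTiter-Glo luminescence, with DMSO as full viability and medium alone as none.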
# * marks the source's active call; other numbers are inactive results; i = inactive; ? = inconclusive; . = no result shown; [ ] = dose if it differs, or a comment. Shown is part of a subset that was picked to be rich in hits. Unless noted, the call rests on the fitted dose curve; in most records, active means well fitted curve in the direction sought with a large enough effect; inconclusive means small, poorly fitted or top-dose-only effect, or another doubt; inactive means no such curve, though single readings can be large; an effect the other way counts as inactive or inconclusive. Unless noted, on the % scale 0 is the no-effect control and ±100 the full control effect.
SMILES,12-LOX inh,HT1080NT lethal,TDP1 cell noCPT,TDP1 cell CPT,IL-1B inflam inh,HT1080 IDH1KD tx
O=C1CCN(C(=O)Nc2ccccc2F)CCCC(c2nc(-c3cccnc3)no2)CCN1 (configuration not stated),49%,.,.,.,.,.
CCCCN1C(N)=NC[C@@H]1c1ccccc1,-3%,-2%,13µM*,16µM*,-12,-6%
O=C(Nc1ccc(Br)cc1)c1cc(Br)c(Br)s1,.,.,19µM*,?,.,.
CCC(C)NC(C(=O)Nc1ccc(Cl)c([N+](=O)[O-])c1)c1ccccc1 (configuration not stated),?,-6%,16µM*,?,-18,2%
CN(CCc1ccccn1)S(=O)(=O)c1ccc(F)cc1,?,2%,-21%,-10%,15,-1%
C=CCC1(CC=C)CCCN1C(=O)C1CCC(=O)N(Cc2ccc(Cl)cc2)C1 (configuration not stated),?,?,8.2µM*,10µM*,8,-1%
CCN(C(=O)COC(=O)c1ccc2[nH]c(C)c(C)c2c1)c1c(N)n(Cc2ccccc2)c(=O)[nH]c1=O,?,5%,-30%,18µM*,0,2%
NC(=S)NN=C(c1ccc(Br)cc1)C1CC1,-4%,19%,?,?,-76*,25%
O=C(CCCOc1ccc(Cl)cc1Cl)NCCCO,-29%,-1%,7%,4%,-20,4%
COc1cc(OC)c2c(-c3ccccc3)cc(=O)oc2c1C(CC(=O)N1CCN(c2ccccc2)CC1)c1ccc(N(C)C)cc1 (configuration not stated),?,0%,?,?,-11,1%
CCCCC(CC)C(=O)N1CCN(C(=O)c2ccco2)CC1 (configuration not stated),-2%,-6%,-18%,2%,-2,-2%
CN(C)C(=O)N1CCN(c2ccc(C=O)cc2)C(=O)C1,10%[12.5 µM],.,.,.,.,.
Cc1cc(C#N)c2ccccc2n1,142%,9%,-9%,1%,16,8%
CCc1nc2ccccc2c(C(=O)OCC(=O)NC2CCCCC2)c1C,-25%,.,.,.,.,.
CN(CC(=O)Nc1ccc(Cl)c(C(F)(F)F)c1)C(=O)CNC(=O)C1CCCCC1,?,0%,16µM*,?,10,-3%
O=C(NC(=S)N1CCCCC1)c1cccs1,-8%,6%,15µM*,?,-4,0%
COCc1ccccc1CNC(=O)NCc1coc(-c2cccs2)n1,33%,.,.,.,.,.
Cc1c(C)n(C)c2ccc(C(=O)Nc3cccc4ccccc34)cc12,0%,-4%,?,26µM*,-19,-3%
O=C(O)C1C2C=CC(C2)C1C(=O)NCc1ccc(Cl)c(Cl)c1 (configuration not stated),-5%,-1%,-4%,15µM*,26,-2%
O=C(Nc1ccc2c(c1)OCO2)N1CCN(c2ccccc2Cl)CC1,2%,-7%,?,-24%,-27,?
Cc1cnc(NC(=O)c2cc(S(=O)(=O)N(C)C)ccc2N2CCCC2)s1,-26%,-23%,?,?,-64*,-29%
CSc1ccccc1OCc1cc(C(=O)NCCn2nc(C)cc2C)no1,0%,1%,?,12µM*,10,-3%
COc1ccc(NC(=O)c2sc(=O)n(Cc3ccc(F)c(Cl)c3)c2C)cc1OC,4%,-12%,10µM*,23µM*,-6,?
O=S(=O)(CCN1CCCCC1)CCS(=O)(=O)CCN1CCCCC1,-13%,16%,-27%,?,-71*,15%
O=C1CCCN1CCCN1C(=O)[C@@H]2C[C@@H](O)CN2C2(CN(Cc3cccs3)C2)C1=O,23%[176 µM],.,.,.,.,.
SMILES,12-LOX inh,HT1080NT lethal,TDP1 cell noCPT,TDP1 cell CPT,IL-1B inflam inh,HT1080 IDH1KD tx
CC(=O)NC(=S)NNC(=O)CCc1ccccc1,-20%,0%,?,?,-7,-5%
O=c1cc(NS(=O)(=O)c2ccccc2)nc(SCc2ccc(Cl)cc2)[nH]1,4%,3%,-116%,-3%,-56*,-2%
COC(OC)C1(CCc2ccccc2)NC(=O)NC1=O (configuration not stated),-16%,24%,-1%,-14%,-13,16%
CCN1C(=O)C2(C(C#N)=C(N)Oc3c2c(C)nn3-c2ccccc2)c2ccccc21 (configuration not stated),-16%,-3%,16µM*,18µM*,7,?
Clc1cccc(Cl)c1C[n+]1cccc2ccccc21,154%,?,2.1µM*,2.1µM*,-7,?
COC(=O)c1cn(C(=O)c2ccc(OC)cc2)c2ccccc12,-5%,?,4.6µM*,8.2µM*,8,4.6µM*
CC(=O)NC(c1cccc(F)c1)c1nc(-c2cnc3ccccc3c2)cs1 (configuration not stated),-8%,-11%,?,?,17,-5%
CC(C)C[C@H](N)c1cn([C@@H](Cc2ccc(O)cc2)C(=O)N2CCNCC2)nn1,-12%,1%,0%,6%,19,7%
COC1=CC(=O)c2c(ccc3ncnc(N)c23)C1=O,?,4.1µM*,0.29µM*,0.21µM*,-112*,2.9µM*
Cc1cnc(C)c(-c2cccc3c2OC(CNC(=O)/C=C/c2ccc(F)c(F)c2)C3)n1 (configuration not stated),24%,.,?,?,.,.
Cc1cccc(-c2nnc3sc(-c4ccccc4C)nn23)c1,12%,?,15µM*,?,-4,?
Cc1cc(Cl)c2oc(C(=O)N(C)CCCCN3CCOCC3)c(C)c2c1,1%,?,?,-19%,-7,?
CC(O)c1nc2cc([N+](=O)[O-])ccc2n1Cc1ccccc1 (configuration not stated),-14%,-3%,?,?,19,-6%
CCOc1ccc(NC(=O)Cn2cc(C(=O)c3ccco3)c3ccccc32)cc1,-20%,2%,?,-28%,29,7%
O=C(Nc1ccc(-c2nnc3n2CCCCC3)cc1)c1cc2ccccc2o1,-19%,0%,?,?,-199*,-6%
